# Experimental data published in PubChem BioAssay (Tox21).
# Results filed as inconclusive are left out. A call without a number means that no potency is given here. Active and inactive are the calls of the source. Unless noted, calls follow the shape of the dose curve; as a rule, active = well fitted curve in the direction sought with a large enough effect in the repeat runs; inconclusive = weak or mixed curves; inactive = no such curve, though single readings can be large; an effect the other way counts as inactive or inconclusive.
# Legend:
# [1] = qHTS assay to identify small molecule antagonists of the sonic hedgehog signaling (Shh) pathway (AID 1259369; calls by dose curve; also: nearly all actives have a fitted effect of over 45% in size; also: potency is read from the fitted curve at half-maximal effect)
# Outline: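 Stable Gli1-Luc reporter NIH/3T3 clone; quantitative HTS in stimulated mode with conditioned medium. Luminescence measured after 24hr compound treatment at 37 C.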
# [2] = qHTS assay to identify small molecule agonists of the androgen receptor (AR) signaling pathway in the presence of an antagonist - cell viability counter screen (AID 1259379); also: nearly all actives have a fitted effect of over 25% in size; also: potency is read from the fitted curve at half-maximal effect
# Outline: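 Nilutamide-containing (3.0uM final) MDA-kb2 cultures, 3,000 cells/well, were treated with compounds across 15 concentrations. After 16 hr at 37C with no CO2, cell viability was determined by CellTiter-Fluor fluorescence in the luciferase assay wells.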
# [3] = qHTS assay to identify small molecule agonists of the estrogen receptor beta (ER-beta) signaling pathway - cell viability counter screen (AID 1259380); also: nearly all actives have a fitted effect of over 30% in size; also: potency is read from the fitted curve at half-maximal effect
# Outline: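 Steps: plate ER-beta-UAS-bla HEK293T cells, rest 6 hr; add compounds in DMSO; incubate 16 hr at 37C, 5% CO2; add FRET substrate 2 hr; add CellTiter-Glo, wait 30 min at room temperature; read luminescence.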
# [4] = qHTS assay to identify small molecule antagonists of the estrogen receptor beta (ER-beta) signaling pathway - cell viability counter screen (AID 1259382); also: nearly all actives have a fitted effect of over 55% in size; also: potency is read from the fitted curve at half-maximal effect
# Outline: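 Viability is scored by CellTiter-Glo luminescence (30 min, room temperature) in ER-beta-UAS-bla HEK293T wells already read for reporter fluorescence. Compound exposure lasts 16 hr at 37C alongside 1nM 17-beta-estradiol in charcoal-stripped serum medium.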
# [5] = target: Estrogen receptor (Homo sapiens) (UniProt P03372); experiment: qHTS assay to identify small molecule agonists of the estrogen receptor alpha (ER-alpha) signaling pathway in the presence of an antagonist (AID 1259383; calls by dose curve; also: top concentration of the series differs between compounds; nearly all actives have a fitted effect of over 15% in size)
# Chain of Estrogen receptor (Homo sapiens) (P03372 whole entry, looked up): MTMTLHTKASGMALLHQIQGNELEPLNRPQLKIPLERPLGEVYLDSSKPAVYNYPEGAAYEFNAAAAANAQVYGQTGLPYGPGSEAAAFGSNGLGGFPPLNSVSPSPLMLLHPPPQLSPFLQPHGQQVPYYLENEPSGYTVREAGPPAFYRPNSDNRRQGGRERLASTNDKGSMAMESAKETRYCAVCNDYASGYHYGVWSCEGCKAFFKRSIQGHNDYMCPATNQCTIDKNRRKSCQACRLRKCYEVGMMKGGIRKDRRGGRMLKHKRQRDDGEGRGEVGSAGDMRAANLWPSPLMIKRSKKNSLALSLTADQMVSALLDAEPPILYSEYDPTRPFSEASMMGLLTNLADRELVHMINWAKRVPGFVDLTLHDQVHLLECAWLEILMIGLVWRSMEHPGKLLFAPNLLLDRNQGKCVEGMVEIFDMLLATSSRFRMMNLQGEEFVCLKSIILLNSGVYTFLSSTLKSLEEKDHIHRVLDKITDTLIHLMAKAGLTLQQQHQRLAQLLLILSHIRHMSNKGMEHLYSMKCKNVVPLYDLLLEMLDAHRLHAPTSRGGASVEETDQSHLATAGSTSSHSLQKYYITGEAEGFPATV
# Outline: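 Readout was ERE-driven luciferase luminescence in VM7Luc4E2 cells, which express full-length ER-alpha endogenously. Compounds were tested at 15 concentrations for 22hr alongside 10.0nM ICI-182,780 (final concentration).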
# [6] = qHTS assay to identify small molecule agonists or antagonists of the thyroid stimulating hormone receptor (TSHR) signaling pathway - wild type cell line counter screen (AID 1259384; calls by dose curve)
# Outline: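 Wild-type Hek293 cells, 800/well, 18 h at 37C, then compound with Ro20-1724 for 30 min RT. cAMP by HTRF (cAMP-d2/anti-cAMP cryptate), 1 h RT, fluorescence read. 15 concentrations, triplicates.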
# [7] = target: Thyrotropin receptor (Homo sapiens) (UniProt P16473); experiment: qHTS assay to identify small molecule antagonists of the thyroid stimulating hormone receptor (TSHR) signaling pathway (AID 1259385; calls by dose curve; also: nearly all actives have a fitted effect of over 20% in size)
# Chain of Thyrotropin receptor (Homo sapiens) (P16473 whole entry, looked up): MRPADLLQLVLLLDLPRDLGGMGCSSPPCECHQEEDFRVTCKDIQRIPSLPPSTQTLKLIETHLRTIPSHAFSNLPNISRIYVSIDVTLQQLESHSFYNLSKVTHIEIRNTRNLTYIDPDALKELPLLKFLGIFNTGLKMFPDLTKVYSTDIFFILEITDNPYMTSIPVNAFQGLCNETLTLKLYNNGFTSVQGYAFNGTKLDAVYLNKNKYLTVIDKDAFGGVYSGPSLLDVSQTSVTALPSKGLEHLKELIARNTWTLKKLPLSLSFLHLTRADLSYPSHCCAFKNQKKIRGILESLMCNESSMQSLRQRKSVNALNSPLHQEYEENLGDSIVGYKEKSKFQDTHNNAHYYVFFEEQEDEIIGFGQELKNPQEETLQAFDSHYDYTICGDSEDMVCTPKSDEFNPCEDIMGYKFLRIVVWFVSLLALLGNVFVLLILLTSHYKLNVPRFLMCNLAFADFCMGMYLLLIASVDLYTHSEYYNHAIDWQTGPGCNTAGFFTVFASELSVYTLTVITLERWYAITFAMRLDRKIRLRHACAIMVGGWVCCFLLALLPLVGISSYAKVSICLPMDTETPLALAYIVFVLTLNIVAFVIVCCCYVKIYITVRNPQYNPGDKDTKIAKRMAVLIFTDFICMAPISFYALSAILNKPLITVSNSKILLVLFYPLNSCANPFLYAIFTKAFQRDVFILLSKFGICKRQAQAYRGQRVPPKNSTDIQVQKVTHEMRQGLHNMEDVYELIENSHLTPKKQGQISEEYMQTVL
# Outline: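 TSHR-HEK293 cells (800/well) plated 18 h, then compounds with Ro20-1724 and TSH at 1.5 ng/mL final, 30 min at room temperature. cAMP quantified by HTRF (cAMP-d2/anti-cAMP-cryptate, 1 h); 15 concentrations in triplicate.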
# [8] = qHTS assay to identify small molecule agonists of the estrogen receptor alpha (ER-alpha) signaling pathway in the presence of an antagonist - cell viability counter screen (AID 1259386);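 also: cells exposed to compounds for 22 h at 37 °C before the viability read; nearly all actives have a fitted effect of over 30% in size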; also: potency is read from the fitted curve at half-maximal effect
# Outline: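 In this counter screen, compound effects on VM7Luc4E2 viability were tested in the presence of the antagonist ICI-182,780 at 10.0nM final. Compounds were dosed at 15 concentrations, exposure lasted 22hr, and the CellTiter-Fluor signal was read.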
# [9] = target: Progesterone receptor (Homo sapiens) (UniProt P06401); experiment: qHTS assay to identify small molecule agonists of the progesterone receptor (PR) signaling pathway (AID 1346784; calls by dose curve; also: nearly all actives have a fitted effect of over 30% in size; also: potency is read from the fitted curve at half-maximal effect)
# Chain of Progesterone receptor (Homo sapiens) (P06401 whole entry, looked up): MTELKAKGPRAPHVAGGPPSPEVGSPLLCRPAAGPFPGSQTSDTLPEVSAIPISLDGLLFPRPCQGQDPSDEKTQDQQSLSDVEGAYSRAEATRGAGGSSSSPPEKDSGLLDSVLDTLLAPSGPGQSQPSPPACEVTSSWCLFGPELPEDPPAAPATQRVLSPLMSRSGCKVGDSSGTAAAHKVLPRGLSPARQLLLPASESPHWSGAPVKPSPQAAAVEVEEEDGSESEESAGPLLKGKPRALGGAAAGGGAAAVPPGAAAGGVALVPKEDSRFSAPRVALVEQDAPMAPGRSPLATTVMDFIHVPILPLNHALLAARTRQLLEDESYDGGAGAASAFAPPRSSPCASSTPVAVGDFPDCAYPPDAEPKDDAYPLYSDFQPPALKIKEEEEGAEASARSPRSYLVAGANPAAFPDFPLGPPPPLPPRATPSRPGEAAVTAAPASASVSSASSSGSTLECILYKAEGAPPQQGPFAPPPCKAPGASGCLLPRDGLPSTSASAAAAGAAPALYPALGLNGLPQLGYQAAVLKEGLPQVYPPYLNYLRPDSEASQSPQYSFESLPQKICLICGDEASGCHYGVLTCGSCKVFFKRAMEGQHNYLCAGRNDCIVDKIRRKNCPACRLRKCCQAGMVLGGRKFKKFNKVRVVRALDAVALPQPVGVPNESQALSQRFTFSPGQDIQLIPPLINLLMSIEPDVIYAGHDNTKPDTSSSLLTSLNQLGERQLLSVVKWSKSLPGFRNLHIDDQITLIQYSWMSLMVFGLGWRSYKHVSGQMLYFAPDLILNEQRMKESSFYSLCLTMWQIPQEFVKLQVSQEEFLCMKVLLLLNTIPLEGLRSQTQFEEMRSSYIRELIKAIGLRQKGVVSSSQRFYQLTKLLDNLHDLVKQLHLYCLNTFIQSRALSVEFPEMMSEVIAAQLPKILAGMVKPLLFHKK
# Outline: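 PR-UAS-bla HEK 293T cells carrying a UAS-driven beta-lactamase reporter were seeded in medium with 2% charcoal-stripped FBS, preincubated 6 hr at 37C, then exposed to compounds in DMSO for 16 hr; agonism was read by LiveBLAzer B/G FRET fluorescence.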
# [10] = qHTS assay to identify small molecule agonists of the progesterone receptor (PR) signaling pathway - cell viability counter screen (AID 1346799; calls by dose curve; also: nearly all actives have a fitted effect of over 45% in size; also: potency is read from the fitted curve at half-maximal effect)
# Outline: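 PR-UAS-bla HEK293T cells, 3,000 per well in medium with 2% charcoal-stripped FBS, were preincubated 6 hr at 37C, then exposed to compounds for 16 hr; viability was read as CellTiter-Glo luminescence after 30 min at room temperature.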
# [11] = qHTS assay to identify small molecule antagonists of the TGF-beta/Smad signaling pathway - cell viability counter screen (AID 1346824); also: nearly all actives have a fitted effect of over 50% in size
# Outline: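 SBE-bla HEK 293T cells, incubated overnight, then compound plus 0.25 ng/mL TGF-beta1 (stock added) for 5 hr at 37 C. Viability was read in the same wells by CellTiter-Glo luminescence after 30 min at room temperature.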
# [12] = qHTS assay to identify small molecule agonists of the TGF-beta/Smad signaling pathway - cell viability counter screen (AID 1346829); also: top concentration of the series differs between compounds; nearly all actives have a fitted effect of over 45% in size
# Outline: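 HEK 293T SBE-bla line, 5 hr compound exposure at 37 C, multiplexed CellTiter-Glo viability read by luminescence.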
# [13] = qHTS assay to identify small molecule agonists of the TGF-beta/Smad signaling pathway (AID 1346859; active = well fitted activation curve with a large enough effect in the signal ratio in the repeat runs, not every such curve was filed as active; the % refers to the signal ratio; also: series mostly up to about 77 µM)
# Outline: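 HEK 293T cells stably carrying a beta-lactamase reporter driven by the Smad binding element were seeded overnight, exposed to DMSO-dissolved compounds for 5 hr at 37 C, 5% CO2, then loaded with FRET substrate for 2 hr at room temperature.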
# [14] = target: Androgen receptor (Homo sapiens) (UniProt P10275); experiment: qHTS assay to identify small molecule agonists of the androgen receptor (AR) signaling pathway in the presence of an antagonist (AID 1259381; calls by dose curve; also: nearly all actives have a fitted effect of over 15% in size; also: potency is read from the fitted curve at half-maximal effect)
# Chain of Androgen receptor (Homo sapiens) (P10275 whole entry, looked up): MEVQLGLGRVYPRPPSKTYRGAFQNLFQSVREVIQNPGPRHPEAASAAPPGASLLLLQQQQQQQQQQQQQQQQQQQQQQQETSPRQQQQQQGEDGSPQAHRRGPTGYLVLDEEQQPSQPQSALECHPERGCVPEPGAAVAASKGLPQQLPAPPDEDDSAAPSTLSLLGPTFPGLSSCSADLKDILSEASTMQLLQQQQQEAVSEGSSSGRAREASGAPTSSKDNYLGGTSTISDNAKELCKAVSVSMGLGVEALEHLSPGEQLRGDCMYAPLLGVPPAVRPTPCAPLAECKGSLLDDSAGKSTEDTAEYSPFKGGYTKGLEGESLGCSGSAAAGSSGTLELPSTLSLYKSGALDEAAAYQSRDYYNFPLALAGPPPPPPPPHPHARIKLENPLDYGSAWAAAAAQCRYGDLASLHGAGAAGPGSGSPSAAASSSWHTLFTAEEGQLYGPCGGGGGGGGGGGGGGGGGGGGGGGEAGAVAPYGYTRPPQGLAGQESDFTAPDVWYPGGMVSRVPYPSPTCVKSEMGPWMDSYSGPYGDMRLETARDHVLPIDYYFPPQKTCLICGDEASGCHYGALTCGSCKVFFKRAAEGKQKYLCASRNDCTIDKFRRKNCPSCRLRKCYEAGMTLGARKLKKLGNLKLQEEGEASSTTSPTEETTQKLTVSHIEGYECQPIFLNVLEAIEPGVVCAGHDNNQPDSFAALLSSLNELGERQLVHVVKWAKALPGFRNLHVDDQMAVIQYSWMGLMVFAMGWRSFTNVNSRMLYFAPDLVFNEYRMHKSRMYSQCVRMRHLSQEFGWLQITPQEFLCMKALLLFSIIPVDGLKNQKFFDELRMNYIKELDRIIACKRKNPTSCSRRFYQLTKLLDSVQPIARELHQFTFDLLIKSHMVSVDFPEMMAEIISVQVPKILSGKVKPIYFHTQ
# Outline: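 Reporter-gene luminescence from MDA-kb2 cells exposed 16hr at 37C (0% CO2) to 15-point compound titrations with 3.0uM final nilutamide as AR antagonist.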
# [15] = target: Progesterone receptor (Homo sapiens) (UniProt P06401); experiment: qHTS assay to identify small molecule antagonists of the progesterone receptor (PR) signaling pathway (AID 1346795; active = well fitted inhibition curve with a large enough effect in the signal ratio in the repeat runs, not every such curve was filed as active; the % refers to the signal ratio; also: potency is read from the fitted curve at half-maximal effect)
# Outline: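 PR-UAS-bla HEK293T cells carrying a UAS-driven beta-lactamase reporter were plated in medium with 2% charcoal-stripped FBS and rested 6 hr at 37C. Compounds were added with 1 nM R5020 (final) for 16 hr, then FRET substrate loaded 2 hr at room temperature.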
# [16] = qHTS assay to identify small molecule antagonists of the progesterone receptor (PR) signaling pathway - cell viability counter screen (AID 1346798); also: series mostly up to about 92 µM; nearly all actives have a fitted effect of over 50% in size
# Outline: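 PR-UAS-bla HEK293T cells in medium with 2% charcoal-stripped FBS were treated with compounds plus R5020 for 16 hr at 37C. Cell viability was then read by CellTiter-Glo luminescence after 30 min at room temperature in the same wells.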
# [17] = target: Thyrotropin-releasing hormone receptor (Homo sapiens) (UniProt P34981); experiment: qHTS assay to identify small molecule antagonists of the thyrotropin-releasing hormone receptor (TRHR) signaling pathway (AID 1346877; active = well fitted inhibition curve with a large enough effect in the repeat runs, not every such curve was filed as active; also: series mostly up to about 51 µM)
# Chain of Thyrotropin-releasing hormone receptor (Homo sapiens) (P34981 whole entry, looked up): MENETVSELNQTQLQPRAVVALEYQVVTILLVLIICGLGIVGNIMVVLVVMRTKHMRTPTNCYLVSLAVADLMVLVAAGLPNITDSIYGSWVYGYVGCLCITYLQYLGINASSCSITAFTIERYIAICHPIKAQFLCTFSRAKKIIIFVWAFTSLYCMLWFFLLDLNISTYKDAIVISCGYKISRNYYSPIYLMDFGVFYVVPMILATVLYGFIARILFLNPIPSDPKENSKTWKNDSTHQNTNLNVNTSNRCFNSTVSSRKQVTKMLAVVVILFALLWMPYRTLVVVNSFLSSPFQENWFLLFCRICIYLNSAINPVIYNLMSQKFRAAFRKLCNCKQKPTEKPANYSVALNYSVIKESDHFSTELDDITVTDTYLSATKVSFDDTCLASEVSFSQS
# Outline: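 Kinetic fluorescence (3 min, 1 s resolution) following stimulation with TRH at 1 nM final; HEK293 cells bearing human TRHR; 5 min compound preincubation at RT; concentration-response over 15 points, triplicates.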
# [18] = target: Thyrotropin-releasing hormone receptor (Homo sapiens) (UniProt P34981); experiment: qHTS assay to identify small molecule agonists of the thyrotropin-releasing hormone receptor (TRHR) signaling pathway (AID 1346891; calls by dose curve; also: series mostly up to about 58 µM)
# Outline: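 TRHR-expressing HEK293 cells were plated 18 h at 37 °C/5% CO2, loaded with calcium dye 2 h at 37 °C, then given compound in DMSO; fluorescence was read kinetically for 3 min at 1 s intervals.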
# [19] = target: Estrogen receptor beta (Homo sapiens) (UniProt Q92731); experiment: qHTS assay to identify small molecule antagonists of the estrogen receptor beta (ER-beta) signaling pathway (AID 1259378; active = well fitted inhibition curve with a large enough effect in the signal ratio in the repeat runs, not every such curve was filed as active; the % refers to the signal ratio)
# Chain of Estrogen receptor beta (Homo sapiens) (Q92731 whole entry, looked up): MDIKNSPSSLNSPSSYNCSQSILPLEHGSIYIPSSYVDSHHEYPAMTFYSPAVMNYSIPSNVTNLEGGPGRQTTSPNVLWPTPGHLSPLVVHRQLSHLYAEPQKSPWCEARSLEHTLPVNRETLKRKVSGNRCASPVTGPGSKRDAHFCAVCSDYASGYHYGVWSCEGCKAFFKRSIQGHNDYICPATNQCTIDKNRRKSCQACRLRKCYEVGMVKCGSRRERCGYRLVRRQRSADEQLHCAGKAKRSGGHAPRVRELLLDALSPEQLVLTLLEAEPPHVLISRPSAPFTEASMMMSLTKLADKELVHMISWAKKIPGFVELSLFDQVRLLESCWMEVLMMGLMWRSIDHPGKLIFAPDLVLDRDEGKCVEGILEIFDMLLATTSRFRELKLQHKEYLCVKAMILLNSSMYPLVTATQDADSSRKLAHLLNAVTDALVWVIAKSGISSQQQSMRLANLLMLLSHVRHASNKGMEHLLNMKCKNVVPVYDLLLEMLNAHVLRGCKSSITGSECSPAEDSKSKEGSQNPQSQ
# Outline: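 ER-beta-UAS-bla HEK293T cells in 2% charcoal-stripped FBS medium treated with compound plus 1nM final 17-beta-estradiol for 16 hr at 37C. Beta-lactamase reporter read by FRET substrate fluorescence after 2 hours at room temperature.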
SMILES,Potency [1],Potency [2],Potency [3],Potency [4],Potency [5],Potency [6],Potency [7],Potency [8],Potency [9],Potency [10],Potency [11],outcome [12],Potency [13],Potency [14],Potency [15],Potency [16],outcome [17],Potency [18],Potency [19]
CN(C)c1ccc(CCO)cc1,inactive,inactive,inactive,inactive,inactive,inactive,inactive,inactive,inactive,inactive,inactive,inactive,inactive,,,,,,
O=CC1CC=CCC1 (centres undefined),inactive,inactive,inactive,inactive,inactive,inactive,inactive,inactive,inactive,inactive,inactive,inactive,inactive,inactive,inactive,inactive,inactive,inactive,
Cc1nn(C)c(Oc2ccccc2)c1/C=N/OCc1ccc(C(=O)OC(C)(C)C)cc1,0.0273 µM (active),0.0306 µM (active),inactive,inactive,inactive,inactive,,0.0863 µM (active),inactive,,inactive,inactive,inactive,inactive,,inactive,inactive,inactive,
CCCCC(CC)COC(=O)CCCCCCCCC(=O)OCC(CC)CCCC (centres undefined),inactive,inactive,inactive,inactive,inactive,inactive,inactive,inactive,inactive,inactive,inactive,inactive,inactive,,inactive,inactive,inactive,inactive,
Nc1c(CC(=O)O)cccc1C(=O)c1ccc(Br)cc1,inactive,inactive,inactive,inactive,inactive,inactive,inactive,,inactive,,,inactive,,,,inactive,inactive,inactive,
C[N+]1(C)CCC(OC(=O)C(O)(c2ccccc2)C2CCCC2)C1 (centres undefined),inactive,inactive,inactive,inactive,inactive,inactive,inactive,inactive,inactive,inactive,inactive,inactive,inactive,,inactive,inactive,inactive,inactive,
C=CC(=O)OCCOc1ccccc1,61.1 µM (active),inactive,,,,inactive,inactive,inactive,inactive,inactive,inactive,inactive,inactive,,inactive,inactive,inactive,inactive,inactive
O=C1c2ccccc2S(=O)(=O)N1CCCCN1CCN(c2ncccn2)CC1,inactive,inactive,inactive,inactive,inactive,inactive,inactive,inactive,inactive,inactive,,inactive,,,inactive,inactive,inactive,inactive,
O=C(OCCCCCCOC(=O)c1ccccc1)c1ccccc1,27.3 µM (active),inactive,inactive,inactive,inactive,inactive,inactive,inactive,inactive,,inactive,inactive,inactive,,,,inactive,inactive,
CCCCC(=O)OCC(=O)[C@H]1[C@H](C)C[C@H]2[C@@H]3C[C@H](F)C4=CC(=O)C=C[C@]4(C)[C@@]3(F)[C@@H](O)C[C@@]21C,inactive,inactive,,inactive,inactive,inactive,inactive,inactive,0.0133 µM (active),,,inactive,inactive,0.0067 µM (active),inactive,inactive,,,inactive
CC[N+](C)(CC)CCOC(=O)C(O)(c1ccccc1)C1CCCCC1 (centres undefined),inactive,inactive,inactive,inactive,inactive,inactive,inactive,,inactive,inactive,inactive,inactive,inactive,,,inactive,,,
c1ccc(-c2ccccn2)nc1,inactive,inactive,inactive,inactive,inactive,inactive,inactive,inactive,inactive,,inactive,inactive,inactive,inactive,,inactive,inactive,inactive,
CC(C)Nc1ccc(NC(C)C)c2c1C(=O)c1ccccc1C2=O,inactive,11.3 µM (active),,inactive,inactive,inactive,,11.3 µM (active),inactive,inactive,,inactive,inactive,,,,,,inactive
C[C@@H]1C[C@H]2[C@@H]3CCC4=CC(=O)C=C[C@]4(C)[C@@]3(F)[C@@H](O)C[C@]2(C)[C@@]1(O)C(=O)COC(=O)c1ccncc1,inactive,inactive,29.8 µM (active),inactive,inactive,inactive,,inactive,,inactive,,inactive,inactive,0.0067 µM (active),,inactive,,,
O=C(O)c1ccco1,inactive,inactive,inactive,inactive,inactive,inactive,inactive,inactive,inactive,,,inactive,inactive,,inactive,inactive,inactive,inactive,
O=C(c1ccc(F)cc1)C1CCN(CCn2c(=S)[nH]c3ccccc3c2=O)CC1,inactive,inactive,,,,inactive,inactive,,inactive,inactive,inactive,inactive,,inactive,,,inactive,inactive,
CC/C=C\CCOC(=O)CC,inactive,inactive,inactive,inactive,,inactive,inactive,,inactive,inactive,inactive,inactive,inactive,,,inactive,inactive,inactive,
CCCCCCCC/C=C\CCCCCCCC(=O)OCC,inactive,inactive,inactive,inactive,,inactive,inactive,inactive,,,inactive,inactive,inactive,,,inactive,inactive,inactive,
CCCCc1ncc(/C=C(\Cc2cccs2)C(=O)O)n1Cc1ccc(C(=O)O)cc1,inactive,inactive,inactive,inactive,,inactive,inactive,inactive,inactive,inactive,inactive,inactive,,,,inactive,inactive,inactive,
O=C(NCCO[N+](=O)[O-])c1cccnc1,inactive,inactive,inactive,inactive,,inactive,inactive,,inactive,inactive,inactive,inactive,,,,inactive,inactive,inactive,
CCN(CC)CCOC(=O)C(Cc1cccc2ccccc12)CC1CCCO1 (centres undefined),inactive,inactive,,inactive,,inactive,,,inactive,,inactive,inactive,inactive,,inactive,inactive,inactive,inactive,
Cc1oc2c(NC(=O)c3c(Cl)cccc3Cl)cccc2c1C(C)(C)O,8.63 µM (active),21.7 µM (active),30.6 µM (active),,inactive,inactive,inactive,,,,inactive,inactive,inactive,,24.3 µM (active),inactive,inactive,inactive,
CCOC(=O)C(F)(F)F,inactive,inactive,inactive,inactive,,inactive,inactive,inactive,inactive,inactive,,inactive,inactive,,inactive,inactive,inactive,inactive,
COCCCN1CCC(NC(=O)c2cc(Cl)c(N)c3c2OCC3)CC1,inactive,inactive,inactive,inactive,,inactive,inactive,inactive,inactive,inactive,inactive,inactive,inactive,,inactive,inactive,,,
CNC(=O)CN(CCN(CCN(CC(=O)[O-])CC(=O)NC)CC(=O)[O-])CC(=O)[O-].O.[Gd+3],inactive,inactive,inactive,inactive,inactive,,,inactive,inactive,inactive,inactive,inactive,inactive,,inactive,inactive,inactive,inactive,
CCCCC/C=C\C/C=C\CCCCCCCC(=O)NC(C)c1ccccc1 (centres undefined),13.3 µM (active),inactive,,inactive,inactive,inactive,,,inactive,,inactive,inactive,,,,,inactive,inactive,
CCCCCCCCCCCCCCOS(=O)(=O)O,inactive,inactive,30.6 µM (active),61.1 µM (active),inactive,inactive,,inactive,inactive,30.6 µM (active),inactive,inactive,inactive,,,,inactive,inactive,
CC(C)O.CC(C)O.CCOC(=O)/C=C(\C)O.CCOC(=O)/C=C(\C)O.[Ti],inactive,inactive,inactive,inactive,,inactive,inactive,,inactive,inactive,inactive,inactive,,,,inactive,,,
CC(=O)[O][Al][O]C(C)=O,inactive,inactive,,inactive,,inactive,,,inactive,inactive,,inactive,inactive,,inactive,inactive,,,
CCCNCC(O)COc1ccccc1C(=O)CCc1ccccc1 (centres undefined),4.73 µM (active),inactive,26.6 µM (active),23.7 µM (active),,inactive,,inactive,inactive,,inactive,inactive,inactive,,,inactive,inactive,inactive,
